# Rows were chosen to be rich in hits. Some 3.2% of all compounds tested hit in one or more screens of this group.
# CHT inh = inhibitors of human choline transporter CHT. High affinity choline transporter 1 (Homo sapiens), Q9GZV3. CHT-expressing cells, membrane potential dye, choline response; active compounds read low. B-score at 10 µM. 310,000 tested, 0.86% active. AID 488975, 2010;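 active means B-score over 3 SD under the library average, and starting fluorescence ratio not unusually high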;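 further: choline stimulus applied at its EC90 after an EC20 pre-addition; B-score computed on integrated fluorescence ratio after choline addition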
# Target sequence (Q9GZV3 whole entry, looked up): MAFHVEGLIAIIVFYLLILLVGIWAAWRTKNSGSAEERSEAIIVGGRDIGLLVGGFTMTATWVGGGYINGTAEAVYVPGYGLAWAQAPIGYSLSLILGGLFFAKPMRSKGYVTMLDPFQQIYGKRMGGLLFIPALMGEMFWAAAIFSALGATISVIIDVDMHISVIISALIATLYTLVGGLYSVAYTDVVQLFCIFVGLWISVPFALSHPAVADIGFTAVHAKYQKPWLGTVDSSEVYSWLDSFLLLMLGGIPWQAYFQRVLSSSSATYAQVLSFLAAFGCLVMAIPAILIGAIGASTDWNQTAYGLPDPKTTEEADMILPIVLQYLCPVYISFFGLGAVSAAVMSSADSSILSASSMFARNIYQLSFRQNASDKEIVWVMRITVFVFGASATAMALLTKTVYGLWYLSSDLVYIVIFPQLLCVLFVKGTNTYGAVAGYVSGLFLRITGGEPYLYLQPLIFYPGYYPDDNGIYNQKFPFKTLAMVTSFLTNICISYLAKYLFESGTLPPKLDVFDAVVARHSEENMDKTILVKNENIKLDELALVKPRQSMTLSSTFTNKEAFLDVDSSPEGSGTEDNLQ
# HDAC3 inhib = HDAC3 deacetylase inhibitors, primary screen, biochemical, fluorescence, cell-free homogeneous. inhibition, % at 8.3 µM. 320,000 tested, 0.15% active. recombinant HDAC3, fluorogenic peptide/trypsin coupled. AID 2718, 2010; in the data active means inhibition above about 26%, passing the limit was not always enough
# TMEM16A act = TMEM16A chloride channel activators or potentiators, primary screen, cell-based, HTS. 340,000 tested, 0.3% active. AID 623877, 2012. Anoctamin-1 (Mus musculus), Q8BHY3. HEK293 TMEM16A/YFP-H148Q/I152L, iodide quench fluorescence; active compounds read low. B-score at 10 µM;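 active means fluorescence-ratio B-score plate-corrected deviation score at least 3 library SD below zero, with starting fluorescence score within 5 deviations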;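 further: channel opened by trigger with iodide after compound preincubation; score built on the fluorescence ratio of max minus min over baseline; more negative score means more quench and so TMEM16A activation or potentiation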
# CHT PAM = CHT positive allosteric modulators, primary screen, cell-based, membrane potential dye, choline EC20; High affinity choline transporter 1 (Homo sapiens), Q9GZV3; CHT-expressing cells; active compounds read high; LV-AA mutant CHT in HEK293 cells; B-score at 10 µM; 310,000 tested, 0.49% active;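 active means initial fluorescence not abnormally high and integrated response B-score, plate-corrected, over 3 SD above library mean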
# ANO1 block = TMEM16A chloride channel inhibitors, primary screen, cell-based, HTS | 310,000 tested, 1.2% active | normalized B-score (activity score, 25-100; higher = stronger inhibition) at 10 µM | HEK293 TMEM16A/YFP iodide influx fluorescence, ionomycin | Anoctamin-1 (Mus musculus), Q8BHY3;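 active means ratio plate-corrected score three or more library SD toward inhibition, starting fluorescence score within five deviations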;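 further: score derived from kinetic fluorescence span divided by baseline fluorescence per well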
# PHOSPHO1 inh = PubChem AID 1565. Phosphoethanolamine/phosphocholine phosphatase (Homo sapiens), Q8TCT1. recombinant PHOSPHO1, absorbance phosphatase assay. inhibition, % at 13.3 µM. 290,000 tested, 1.1% active; in the data active means inhibition above about 60%
# CHT activ conf = CHT activators, confirmation, cell-based, membrane potential dye, duplicate | CHT-expressing cells, membrane potential dye fluorescence (FDSS); % of choline EC20–EC90 response window; HEK293 expressing CHT LV-AA mutant; choline added at its EC20 | activation, % at 10 µM | 2,500 tested, 91% active | shares compounds with CHT PAM | AID 504833, 2011;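 active means primary screen active, with duplicate mean activation above negative control mean plus 3 SD, cut at about 11% in these data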
# HEK293 MP dye = membrane potential response in parental HEK293 cells, counter-screen for CHT activator project, cell-based, membrane potential dye. 2,500 tested, 62% active. AID 623908, 2012. membrane potential dye fluorescence (FDSS); measured after EC20 choline addition. shares compounds with CHT PAM. ratio readout change at 10 µM, hits read low;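 active means duplicate-averaged ratio beyond 3 SD from buffer wells, up or down, though filed actives are nearly all decreases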
# Active calls of the source: *; i = inactive; nt = not tested or not shown; ! = not confirmed by another sample.
SMILES,CHT inh,HDAC3 inhib,TMEM16A act,CHT PAM,ANO1 block,PHOSPHO1 inh,CHT activ conf,HEK293 MP dye
C=CC(=O)N1C/C(=C/c2ccc(F)cc2)C(=O)/C(=C\c2ccc(F)cc2)C1,nt,nt,i,nt,nt,nt,nt,nt
C=CC1CN(CC(=O)OC)S(=O)(=O)c2ccccc21 (centres undefined),i,-5,i,i,i,36,nt,nt
O=C(CN1C(=O)c2cccc3cccc1c23)N1CCc2ccccc2C1,i,0,i,i,i,14,nt,nt
Oc1ccc(Br)cc1/C=N/n1c(-c2ccccc2)n[nH]c1=S,i,3,i,i,i,nt,nt,nt
CCOC(=O)N1CCN(c2ccc(Cl)cc2)CC1,i,3,i,i,i,-10,nt,nt
O=C(Nc1ccccc1)OC1CCC2CC1CCC2OC(=O)Nc1ccccc1 (centres undefined),i,5,i,i,i,-5,32*,i
c1cc2c(cc1NC1CCCCCC1)OCO2,i,14,i,i,i,nt,nt,nt
CN(c1ccccc1)S(=O)(=O)c1ccc(C(=O)NCc2ccco2)cc1,nt,nt,i,nt,nt,nt,nt,nt
CCOc1cc(C2C(C(=O)OC)=CN(Cc3ccc(Cl)cc3)C=C2C(=O)OC)ccc1O,i,5,i,i,i,18,20*,i
O=C(CN1C(=O)NC2(CCCC2)C1=O)NCc1cccc(Cl)c1,nt,-1,i,nt,nt,nt,nt,nt
O=C(Nc1ccccc1C(=O)NCCN1CCOCC1)c1cccc([N+](=O)[O-])c1,i,-2,i,i,i,24,58*,-57*
Nc1nonc1C(=O)N/N=C/c1cc2c(cc1[N+](=O)[O-])OCO2,i,-2,i,i,i,32,nt,nt
Cc1ccc(C(=O)Nn2c(O)c(C=C3N=c4ccccc4=N3)sc2=S)cc1,i,7,i,i,i,-105,nt,nt
O=C(NNC(=S)Nc1ccc(Br)cc1)c1ccccc1,i,1,i,i,i,-23,nt,nt
CCOC(=O)C1(Cc2cccc(OC)c2)CCCN(C(=O)c2ccccc2C)C1 (centres undefined),i,5,i,i,i,2,nt,nt
CCN(CC)CCCNC(=O)c1cn(C)c2ccc(S(=O)(=O)N(C)C)cc2c1=O,i,3,i,6.4*,i,10,55*,-35*
COc1ccccc1-n1c(-c2ccccc2)c[n+]2c1CCc1ccccc1-2,i,-4,i,11*!,i,12,32*,i
Oc1c(C=Nc2ccccc2)sc2ccccc12,i,-9,i,i,i,10,nt,nt
C/C=C/C=C(/NC(=O)c1ccccc1)C(=O)Nc1ccccc1,i,6,i,i,i,51,nt,nt
O=c1cc(-c2ccncc2)oc2ccccc12,i,-7,i,i,i,-7,46*,-49*
O=C(NC1CCCCCCC1)c1cc(-c2ccccn2)nc2ccccc12,i,4,i,6.8*,i,12,10*,i
Oc1ccccc1N=N/C(=N/Nc1ccccc1O)c1ccccc1,i,-6,i,i,i,nt,nt,nt
CCCn1c(SCc2ccc(C(=O)OC)o2)nc2ccccc2c1=O,i,-5,i,6.7*,i,40,48*,i
Cc1cc(Cn2ccnc2)c(C)cc1Cn1ccnc1,i,-3,i,i,i,14,45*,-41*
Nc1no[n+]([O-])c1-c1ccccc1,i,-7,i,i,i,20,nt,nt
SMILES,CHT inh,HDAC3 inhib,TMEM16A act,CHT PAM,ANO1 block,PHOSPHO1 inh,CHT activ conf,HEK293 MP dye
Cn1c(=O)[nH]c(=O)c2c1nc(N1CCCCC1)n2CCSc1ncccn1,i,0,i,8*,i,nt,18*,-24*
OCCC#Cc1c(-c2ccsc2)sc2ccccc12,i,2,i,i,i,21,nt,nt
COCCNC(=O)/C(C#N)=C/c1c(N2CCN(c3ccccc3)CC2)nc2ccccn2c1=O,i,-1,i,i,i,15,nt,nt
CC12CCC(=O)N1C(C(=O)Nc1nnc(SCc3ccc(F)cc3)s1)CS2 (centres undefined),i,7,i,i,i,1,nt,nt
Cc1oc(-c2ccc(Cl)cc2)nc1CN1CCC(C(=O)NCCCN2CCCC(C)C2)CC1 (centres undefined),i,1,i,i,i,36,55*,-28*
COc1ccccc1CNc1cc(CSc2ccc(Cl)cc2)nc(C)n1,i,4,i,i,25*,0,23*,i
COc1ccc(-c2cn(-c3ccc(OC)cc3)c3[n+]2-c2ccccc2CC3)cc1,i,1,i,9.5*,i,6,53*,i
CC1=Nc2cccc3cccc(c23)N1C,i,1,i,7.4*,i,-1,59*,-71*
Cn1c(COc2cccc3ccccc23)nnc1SCC(=O)OC1CCCCC1,i,5,i,i,i,10,nt,nt
COc1cccc(NC(=O)Nc2c(C)n(C)n(-c3ccccc3)c2=O)c1,i,0,i,i,i,-1,nt,nt
O=C(c1cccc(C(F)(F)F)c1)C1CCCN(Cc2cccn2-c2ncccn2)C1 (centres undefined),i,-1,i,9.2*,i,27,25*,i
Cc1ccc(-c2csc(NC(=O)C3=COCCO3)n2)cc1,i,-2,i,i,i,-21,nt,nt
Cc1cc(C)c2cc3c(N)c(C(=O)N4CCc5ccccc5C4)sc3nc2c1,i,4,i,6.4*,i,2,-7,i
c1ccc(Nc2nc(CSc3ncn[nH]3)cs2)cc1,i,15,i,i,i,-4,nt,nt
CN1C(=O)c2c(sc3c2CC(C)(C)SC3)N2CCN=C12,i,nt,i,15*,i,7,60*,-55*
COCCN(C(=S)Nc1ccc(OC)cc1)C(C)c1cccs1 (centres undefined),i,-3,i,8.1*,i,14,6,i

# Assay outcomes (PubChem BioAssay)
